Most compounds without a hit are left out; they make up all but 3.6% or so of the library.
Epigenetic derep = regulators of epigenetic silencing causing reporter derepression in mouse cells; Potency, µM (highest dose often 53.9 µM), actives largely listed as activators; actives 0.2% (n = 280,000); murine LDR cells, GFP reporter derepression, 30 h; AID 1865; also: nearly all actives have a fitted effect of over 60% in size
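GFP-positive cell count by laser-scanning cytometry (objects 20–120 um) after 30 h, 37 C compound exposure of murine LDR cells; reporter is CMV-GFP integrated at a silenced locus, inducible by HDAC or DNMT inhibitors.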
KDM4E inh = inhibitors of human JMJD2E histone demethylase. Potency, µM (highest dose often 57.1 µM), actives largely listed as inhibitors. B2RXH2. actives 1.6% (n = 230,000). JMJD2E catalytic domain, FDH-coupled NADH fluorescence (FDH is formaldehyde dehydrogenase); also: nearly all actives have a fitted effect of over 50% in size
Target sequence (B2RXH2 1-337 limits assumed): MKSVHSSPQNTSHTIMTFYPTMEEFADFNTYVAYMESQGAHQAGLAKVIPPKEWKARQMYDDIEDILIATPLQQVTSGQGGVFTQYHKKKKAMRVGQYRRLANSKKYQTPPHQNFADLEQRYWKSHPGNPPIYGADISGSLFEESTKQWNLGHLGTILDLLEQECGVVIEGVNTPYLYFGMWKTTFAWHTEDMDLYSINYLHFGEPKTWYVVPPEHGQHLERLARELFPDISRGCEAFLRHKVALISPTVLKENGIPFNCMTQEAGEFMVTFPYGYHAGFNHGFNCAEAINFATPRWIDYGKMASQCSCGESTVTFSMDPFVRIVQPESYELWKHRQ
NPSR antagonist = blocks cAMP signaling of the human neuropeptide S receptor. Q6W5P4. CHO-NPSR cells, cAMP TR-FRET, antagonist mode. Potency, µM (highest dose often 38.3 µM), most hits filed as inhibitors. actives 1% (n = 220,000). AID 1461; also: nearly all actives have a fitted effect of over 50% in size
Target sequence (Q6W5P4 whole entry, looked up): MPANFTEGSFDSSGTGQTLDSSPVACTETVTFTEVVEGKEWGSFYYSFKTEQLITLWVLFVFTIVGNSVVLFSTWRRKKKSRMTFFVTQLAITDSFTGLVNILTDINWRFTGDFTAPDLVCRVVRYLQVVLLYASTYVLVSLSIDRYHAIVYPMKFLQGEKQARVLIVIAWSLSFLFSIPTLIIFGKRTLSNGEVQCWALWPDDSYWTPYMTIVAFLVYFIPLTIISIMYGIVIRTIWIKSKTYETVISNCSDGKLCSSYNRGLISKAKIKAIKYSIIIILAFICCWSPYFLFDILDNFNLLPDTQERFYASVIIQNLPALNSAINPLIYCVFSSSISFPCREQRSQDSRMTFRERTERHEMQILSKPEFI
GCN5L2 inh = blocks human GCN5L2 histone acetyltransferase | Q92830 | GCN5L2 HAT assay, ThioGlo1 CoA-SH fluorescence | Potency, µM (series often up to 58.9 µM), most hits filed as inhibitors | actives 0.21% (n = 390,000) | AID 504327
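ThioGlo1-coupled HAT assay: 20nM GCN5L2, 70uM acetyl-CoA, 75uM H3(1-25) peptide, pH 7.5. Fluorescence read at 340/540nm at start and after 20 min at room temperature.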
IMPase Li cell = cell-permeable IMPase inhibitors with lithium potentiation; CHO-M1 cells, IP1 TR-FRET (IP-One), carbachol + lithium; Potency, µM (highest dose often 59.4 µM), most hits filed as inhibitors; actives 0.35% (n = 210,000);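 also: IP1 builds up when IMPase is blocked and the TR-FRET signal falls; nearly all actives have a fitted effect of over 50% in size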
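Lithium-sensitised IP1 accumulation assay; M1-expressing CHO cells treated 30 min at 37C with compound. Competitive antibody detection by time-resolved FRET followed a 10 min room-temperature lysis step.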
Sfp inh = blocks B. subtilis Sfp PPTase activity; Q9F4F7; Biochemical Sfp PPTase activity, qHTS; Potency, µM, usual class: inhibitors; actives 3.5% (n = 310,000);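 also: the enzyme is Sfp with the accession as filed and its product quenches rhodamine fluorescence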
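Fluorescence-quenching assay: 15 nM Sfp-PPTase preincubated 15 min at room temperature with compound, then 5 uM rhodamine-CoA and 12.5 uM BHQ-2-labelled YbbR peptide added. Fluorescence (ex 525/em 598 nm) read at start and after 30 min; difference gives rate.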
Each line names hits and unclear results; the compound was inactive in the other large screens; ! = not confirmed by another sample. Unless noted, calls follow the shape of the dose curve; as a rule, active = well fitted curve in the direction sought with a large enough effect; inconclusive = small, poorly fitted or top-dose-only effect, or another doubt; inactive = no such curve, though single readings can be large; an effect the other way counts as inactive or inconclusive.

O=C(CSc1nnc(-c2ccc(Br)o2)n1Cc1ccccc1)c1ccccc1F	GCN5L2 inh inconclusive, Sfp inh 35µM
COc1cccc(CN(C(=O)/C=C/c2ccco2)C2CCS(=O)(=O)C2)c1 (centres undefined)	Sfp inh 25µM (no result: Epigenetic derep, KDM4E inh, NPSR antagonist, IMPase Li cell)
O=C(O)c1c(Cl)c(Cl)c(Cl)c(Cl)c1-c1c2cc(I)c(=O)c(I)c-2oc2c(I)c(O)c(I)cc12	GCN5L2 inh 2µM, IMPase Li cell inconclusive, Sfp inh 14µM (no result: KDM4E inh, NPSR antagonist)
S=c1nc(-c2ccco2)[nH][nH]1	KDM4E inh inconclusive, GCN5L2 inh inconclusive, Sfp inh 28.2µM
C=C1C=CS(=O)(=O)N(Cc2ccccc2)C1	none (no result: Epigenetic derep, KDM4E inh, NPSR antagonist, GCN5L2 inh, IMPase Li cell)
CC(=O)OC1=CN(Cc2ccccc2)S(=O)(=O)c2ccccc21	none (no result: KDM4E inh, NPSR antagonist, IMPase Li cell, Sfp inh)
CCCC(C)c1nnc(NC(=O)CCS(=O)(=O)Cc2ccccc2)s1 (centres undefined)	Sfp inh 50.1µM (no result: Epigenetic derep, KDM4E inh, NPSR antagonist, IMPase Li cell)
C[C@H]1Cc2c(COc3ccccc3)nc3c(c2CO1)CN(C(=O)Cc1cccs1)CC3	none (no result: Epigenetic derep, NPSR antagonist, GCN5L2 inh)
Oc1ccc(/C=N/Nc2ccnc3cc(Cl)ccc23)c(O)c1O	Sfp inh 45µM (no result: Epigenetic derep, KDM4E inh, NPSR antagonist, IMPase Li cell)
COc1ccc(N2C(=O)/C(=C3/C=CC=CN3C)SC2=S)cc1	Sfp inh 50µM
Cc1ccc(NC(=O)c2cc(-c3ccc(C)o3)nc3ccccc23)cc1	Sfp inh 10µM
COc1ccc(-c2oc3ccccc3c(=O)c2O)cc1OC	KDM4E inh inconclusive, GCN5L2 inh 31.6µM (no result: NPSR antagonist)
COc1ccc2cc(C#N)c(SCC(=O)NNC(=O)Cc3ccccc3)nc2c1	Epigenetic derep inconclusive, KDM4E inh inconclusive, IMPase Li cell inconclusive
O=C(O)c1c(-c2nccc3ccccc23)[nH]c(-c2ccccc2)c1S(=O)(=O)O	none (no result: Epigenetic derep, KDM4E inh, NPSR antagonist, GCN5L2 inh, Sfp inh)
Cc1sc2nc(CSCC(=O)Nc3ccccc3C#N)[nH]c(=O)c2c1C	Sfp inh 79µM
COc1ccccc1NS(=O)(=O)c1cc([N+](=O)[O-])ccc1N/N=C/c1sc(N2CCOCC2)nc1-c1ccccc1	Epigenetic derep 2.82µM, Sfp inh inconclusive
COc1ccc(-c2cc(=O)c3c(O)c(OC)c(OC)c(OC)c3o2)cc1OC	none (no result: NPSR antagonist)
Cc1ccc(C2=NS(=O)(=O)N(C)C(C(=O)N3CCOCC3)=C2)cc1	GCN5L2 inh 10µM (no result: Epigenetic derep, KDM4E inh, NPSR antagonist, IMPase Li cell)
Cc1nc2ccc(NC(=O)COc3ccccc3[N+](=O)[O-])cc2s1	none
Cc1cc(Nc2ccccc2)nc(NCc2ccccc2)n1	KDM4E inh inconclusive, Sfp inh 25.1µM
O=C(c1cc(C(F)(F)F)cc(C(F)(F)F)c1)N1CCC[C@@]2(CCN(Cc3ccncc3)C2)C1	none (no result: Epigenetic derep, KDM4E inh, NPSR antagonist)
CCOc1ccc(NC(=O)CC2C(=O)OCCN2CC)cc1 (centres undefined)	none (no result: KDM4E inh, NPSR antagonist, IMPase Li cell, Sfp inh)
Cc1ccc(C(=O)c2sc(Nc3ccc(F)cc3)nc2N)c(C)c1	none (no result: KDM4E inh, NPSR antagonist, IMPase Li cell, Sfp inh)
COc1cccc(Cn2c(=O)c(-c3cccs3)nc3cnc(N(C)C)nc32)c1	none (no result: Epigenetic derep, KDM4E inh, NPSR antagonist)
C[C@@H](CCc1ccc(O)cc1)NCCc1ccc(O)c(O)c1	KDM4E inh 20µM, Sfp inh 56.2µM! (no result: NPSR antagonist)
CC[C@H](C)[C@H](NC(=O)[C@H](CCC(=O)O)NC(=O)[C@H](CC(N)=O)NC(=O)[C@@H](N)[C@@H](C)O)C(=O)N[C@H](C(=O)N[C@@H](CCC(=O)O)C(=O)N[C@@H](CCC(=O)O)C(=O)N[C@@H](CCC(N)=O)C(=O)N[C@@H](Cc1ccc(O)cc1)C(=O)N[C@H](C(=O)N1CCC[C@H]1C(=O)N[C@@H](CCC(N)=O)C(=O)N[C@@H](CO)C(=O)N[C@@H](CC(C)C)C(=O)N[C@@H](C)C(=O)N[C@H](C(=O)N[C@@H](CC(C)C)C(=O)N[C@@H](CCC(=O)O)C(=O)N[C@@H](CO)C(=O)N[C@H](C(=O)N[C@@H](Cc1ccccc1)C(=O)N[C@@H](CCC(N)=O)C(=O)N[C@@H](CCC(=O)O)C(=O)N[C@@H](CC(C)C)C(=O)NCC(=O)N[C@@H](CCCCN)C(=O)N[C@@H](CC(C)C)C(=O)N[C@H](C(=O)NCC(=O)N1CCC[C@H]1C(=O)N[C@@H](CC(N)=O)C(=O)N[C@@H](CO)C(=O)N[C@@H](CCC(N)=O)C(=O)O)[C@@H](C)O)C(C)C)[C@@H](C)O)[C@@H](C)O)C(C)C	none (no result: Epigenetic derep, KDM4E inh, NPSR antagonist, IMPase Li cell)
Cc1cc(=O)[nH]c(SCC(=O)Nc2ccccc2C#N)c1C#N	Sfp inh 32µM
O=C1c2ccccc2C(=O)C12OC2c1cccc2ccccc12 (centres undefined)	KDM4E inh inconclusive, NPSR antagonist inconclusive, Sfp inh 28.2µM
O=C(N/N=C/c1ccccn1)c1ccc(Cl)cc1	Sfp inh 31.6µM (no result: Epigenetic derep, KDM4E inh, NPSR antagonist, IMPase Li cell)
CC(C)CN1C(=O)/C(=C/c2c(N3CCc4ccccc4C3)nc3ccccn3c2=O)SC1=S	Epigenetic derep 4.5µM (no result: IMPase Li cell)
CC(=O)Nc1cccc(-c2csc(NCc3ccco3)n2)c1	KDM4E inh inconclusive, Sfp inh 44.7µM
O=C1ON=C(c2ccccc2)/C1=C/c1ccc(OS(=O)(=O)c2ccccc2)cc1	KDM4E inh inconclusive, NPSR antagonist 6.31µM, GCN5L2 inh inconclusive
CCc1ccc(N=CC2=C(O)CC(c3ccco3)CC2=O)cc1 (centres undefined)	KDM4E inh inconclusive, Sfp inh 79µM
O=C(c1csnn1)N1CCC2(CCCN(c3ccccn3)C2)CC1	none (no result: Epigenetic derep, KDM4E inh, NPSR antagonist)
C[C@]12CC[C@@H](O)C[C@@H]1CC[C@@H]1[C@@H]2CC[C@]2(C)C=CC[C@@H]12	none (no result: KDM4E inh, NPSR antagonist)
O=C1ON=C(c2ccccc2)/C1=C/c1cccnc1	none
CN(C)c1ccc(N=Nc2ccc(C(=O)O)cc2)cc1	Sfp inh 79µM (no result: Epigenetic derep, KDM4E inh, NPSR antagonist, IMPase Li cell)
Cc1ccc(C(=O)C2=C(O)C(=O)N(CCCN3CCOCC3)C23C(=O)N(C)c2ccccc23)o1 (centres undefined)	IMPase Li cell inconclusive
Fc1cc(NCc2ccccc2)nc(NCc2ccccc2)n1	none
Cc1cc(=Nc2ccc3c(c2)c(N)cc(C)[n+]3C)nc(N)n1C	none (no result: Epigenetic derep, KDM4E inh, NPSR antagonist, GCN5L2 inh, Sfp inh)
Cc1sc2ccccc2[n+]1CCC(=O)O	none (no result: Epigenetic derep, KDM4E inh, NPSR antagonist, GCN5L2 inh, Sfp inh)
Cc1ccc2nc(SCC(=O)NCc3ccco3)c(C#N)cc2c1	NPSR antagonist inconclusive, IMPase Li cell inconclusive
O=C(O)c1cc(-c2ccc(/C=C3\NC(=O)N(c4ccc(Cl)cc4)C3=O)o2)ccc1Cl	KDM4E inh inconclusive, Sfp inh 50µM
c1ccc(CN2CCC3(CC2)Nc2ccccc2S3)cc1	Sfp inh 79µM (no result: IMPase Li cell)
O=C(NC1CCCCC1)c1cccnc1C(=O)O	KDM4E inh inconclusive, Sfp inh 79.4µM
CCOC(=O)CC1C(=O)NCCN1c1nc2c(C)cccn2c(=O)c1/C=C1\SC(=S)N(CC(C)C)C1=O (centres undefined)	Epigenetic derep 7.9µM, NPSR antagonist 10µM (no result: IMPase Li cell)

Assay outcomes (PubChem)
